# Assay results: PubChem BioAssay
# Calls of active or inactive are those of the source.
# Key:
# [1] = optical density shifts of acrAB sulA E. coli – strain DRC41, OD650, 48 h, E. coli filamentation inducer project, primary screen (AID 1152); settings: higher = more signal, called active from +8 up or from −8 down;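 note: E. coli MC1000 strain DRC41 lacking acrAB efflux pump and sulA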
# [2] = probe aLefty1 binding on compound microarray – biochemical, small-molecule microarray, 635/667 nm fluorescence, primary screen (AID 1153); settings: higher = more signal;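 note: score merges spot fluorescence with signal-to-noise ratio from the scanned slide images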
# [3] = plasmodial surface anion channel blockers, osmotic lysis – cell-based, P. falciparum Indochina, OD700, 1 h, primary screen (AID 1154); settings: P. falciparum Indochina infected RBC osmotic lysis, higher = more signal, called active from +8 up or from −8 down
# [4] = plasmodial surface anion channel blockers, osmotic lysis – cell-based, P. falciparum Indochina, OD700, 2 h, primary screen (AID 1155);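 note: lysis reports solute entry through the parasite surface anion channel PSAC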; settings: P. falciparum Indochina infected erythrocytes, higher = more signal, called active from +8 up or from −8 down
# [5] = changes in parasitized red cell lysis, either direction – P. falciparum Indochina, OD700, 3 h, PSAC antagonist project, primary screen (AID 1156); settings: P. falciparum-infected erythrocytes, osmotic lysis, higher = more signal, called active from +8 up or from −8 down
# [6] = plasmodial surface anion channel blockers, osmotic lysis – cell-based, P. falciparum Indochina, OD700, 18 h, primary screen (AID 1157); settings: P. falciparum Indochina infected erythrocytes, osmotic lysis OD700, 18 h; higher = more signal, called active from +8 up or from −8 down
# [7] = S6 kinase pathway phospho-S6 level changes – cell-based, A549, cytoblot, luminescence, serum-stimulated, primary screen (AID 1158); settings: 5 h, higher = more signal;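 note: serum-stimulated A549 lung adenocarcinoma cells; signal is phosphorylated S6 detected by cytoblot immunostaining with HRP secondary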
# [8] = molecular target: NADPH oxidase 2 (Homo sapiens) (UniProt P04839); assay: compounds shifting NOX2 Amplex Red fluorescence – cell-based, HEK293-NOX2, PMA-stimulated, NOX inhibitor project, primary screen (AID 1159); settings: 45 min, higher = more signal, called active from +8 up or from −8 down; note: test concentration not given here
# NADPH oxidase 2 (Homo sapiens), sequence (P04839 whole entry, looked up): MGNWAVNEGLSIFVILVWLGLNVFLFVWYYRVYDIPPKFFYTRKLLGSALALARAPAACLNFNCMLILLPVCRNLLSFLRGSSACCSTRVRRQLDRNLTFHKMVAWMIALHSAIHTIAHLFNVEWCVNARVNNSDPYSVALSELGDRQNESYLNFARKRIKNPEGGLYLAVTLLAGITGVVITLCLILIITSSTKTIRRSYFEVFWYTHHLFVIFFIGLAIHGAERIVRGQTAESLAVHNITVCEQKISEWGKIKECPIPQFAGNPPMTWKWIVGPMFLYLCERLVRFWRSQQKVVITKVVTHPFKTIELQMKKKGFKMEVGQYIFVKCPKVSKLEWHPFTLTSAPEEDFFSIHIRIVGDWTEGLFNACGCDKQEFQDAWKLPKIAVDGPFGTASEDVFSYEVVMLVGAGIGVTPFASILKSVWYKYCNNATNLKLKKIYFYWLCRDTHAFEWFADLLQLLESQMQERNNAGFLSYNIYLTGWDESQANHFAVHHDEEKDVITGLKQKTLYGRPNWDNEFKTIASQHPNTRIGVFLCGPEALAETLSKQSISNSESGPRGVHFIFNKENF
# [9] = molecular target: NADPH oxidase 4 (Homo sapiens) (UniProt Q9NPH5); assay: compounds shifting NOX4 Amplex Red fluorescence – cell-based, HEK293-NOX4, tetracycline-induced, NOX inhibitor project, primary screen (AID 1160); settings: HEK293-NOX4, Amplex Red H2O2 fluorescence, 45 min; higher = more signal, called active from +8 up or from −8 down
# NADPH oxidase 4 (Homo sapiens), sequence (Q9NPH5 whole entry, looked up): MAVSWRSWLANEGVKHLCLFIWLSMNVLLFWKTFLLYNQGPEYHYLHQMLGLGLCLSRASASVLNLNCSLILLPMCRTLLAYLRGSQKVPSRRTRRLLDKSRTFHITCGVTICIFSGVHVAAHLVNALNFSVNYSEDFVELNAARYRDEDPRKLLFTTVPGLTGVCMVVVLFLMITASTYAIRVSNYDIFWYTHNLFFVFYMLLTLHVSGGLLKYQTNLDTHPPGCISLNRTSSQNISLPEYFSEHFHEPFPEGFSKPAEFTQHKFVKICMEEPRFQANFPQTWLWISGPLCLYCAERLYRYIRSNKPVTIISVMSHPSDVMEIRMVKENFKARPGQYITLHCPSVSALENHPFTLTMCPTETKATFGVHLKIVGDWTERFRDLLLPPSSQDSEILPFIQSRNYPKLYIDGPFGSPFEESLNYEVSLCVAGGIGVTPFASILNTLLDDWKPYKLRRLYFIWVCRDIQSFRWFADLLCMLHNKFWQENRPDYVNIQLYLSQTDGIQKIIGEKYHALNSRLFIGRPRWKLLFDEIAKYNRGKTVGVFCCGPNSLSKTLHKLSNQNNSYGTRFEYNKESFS
# [10] = molecular target: NADPH oxidase 5 (Homo sapiens) (UniProt Q96PH1); assay: compounds shifting NOX5 Amplex Red fluorescence – cell-based, HEK293-NOX5, NOX inhibitor project, primary screen (AID 1161); settings: HEK293-NOX5, ionomycin, 45 min, higher = more signal
# NADPH oxidase 5 (Homo sapiens), sequence (Q96PH1 whole entry, looked up): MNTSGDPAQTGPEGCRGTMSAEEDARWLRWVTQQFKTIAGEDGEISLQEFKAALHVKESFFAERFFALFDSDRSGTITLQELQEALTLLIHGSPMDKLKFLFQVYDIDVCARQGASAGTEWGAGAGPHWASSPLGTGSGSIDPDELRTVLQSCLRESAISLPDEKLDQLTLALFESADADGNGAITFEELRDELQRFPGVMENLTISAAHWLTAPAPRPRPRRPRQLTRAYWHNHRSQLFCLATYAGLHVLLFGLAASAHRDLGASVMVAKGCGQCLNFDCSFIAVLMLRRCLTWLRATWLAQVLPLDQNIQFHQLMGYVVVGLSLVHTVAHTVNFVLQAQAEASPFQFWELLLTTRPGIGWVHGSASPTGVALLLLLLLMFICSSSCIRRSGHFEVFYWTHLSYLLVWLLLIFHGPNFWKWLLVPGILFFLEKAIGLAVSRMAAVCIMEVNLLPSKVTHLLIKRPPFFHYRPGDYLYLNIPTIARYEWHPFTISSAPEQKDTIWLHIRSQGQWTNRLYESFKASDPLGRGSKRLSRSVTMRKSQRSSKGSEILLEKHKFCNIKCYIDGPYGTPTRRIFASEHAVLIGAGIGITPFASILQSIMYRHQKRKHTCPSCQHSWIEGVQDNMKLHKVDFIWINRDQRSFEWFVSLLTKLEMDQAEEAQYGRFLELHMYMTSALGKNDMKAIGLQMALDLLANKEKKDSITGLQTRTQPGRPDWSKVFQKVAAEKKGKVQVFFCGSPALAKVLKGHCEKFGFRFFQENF
# [11] = compound effects on lung adenocarcinoma cell viability – A549, calcein-AM fluorescence, 48 h, basal, profiling panel (AID 1162); settings: higher = more signal; note: test concentration not given here
# [12] = compound effects on differentiated 3T3-L1 adipocyte viability – cell-based, 3T3-L1 adipocytes, calcein-AM fluorescence, 48 h, basal, profiling panel (AID 1163); settings: 3T3-L1 adipocytes viability, higher = more signal; note: test concentration not given here
# [13] = compound effects on hepatocellular carcinoma cell viability – HepG2, calcein-AM fluorescence, 48 h, basal, profiling panel (AID 1164); settings: higher = more signal; note: test concentration not given here
# [14] = compound effects on multiple myeloma cell viability – MM1S, calcein-AM fluorescence, 48 h, basal, profiling panel (AID 1165); settings: higher = more signal;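 note: viability of MM1S multiple myeloma cells under basal unstimulated conditions; test concentration not given here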
# [15] = calcein-AM signal in unstimulated myeloma cells – cell-based, calcein-AM fluorescence, 48 h, PK04 Diversity Set, profiling panel (AID 1166); settings: RPMI8226 myeloma viability, higher = more signal;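 note: cells grown under basal conditions without added stimulus; test concentration not given here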
# [16] = JC-1 mitochondrial signal, unstimulated HepG2 cells – cell-based, JC-1 fluorescence, 24 h, 100 nL compound, profiling panel (AID 1167); settings: HepG2 mitochondrial potential, higher = more signal; note: test concentration not given here
# [17] = JC-1 mitochondrial signal, unstimulated adipocytes – cell-based, JC-1 fluorescence, 3T3-L1 adipocytes, 24 h, 100 nL compound, profiling panel (AID 1168); settings: JC-1 mitochondrial fluorescence, higher = more signal, called active from +8 up or from −8 down; note: test concentration not given here
# [18] = JC-1 mitochondrial signal, unstimulated myeloma cells – cell-based, JC-1 fluorescence, RPMI8226, 24 h, 100 nL compound, profiling panel (AID 1169); settings: JC-1 mitochondrial potential fluorescence, higher = more signal; note: test concentration not given here
# [19] = JC-1 mitochondrial signal, unstimulated MM1S myeloma – cell-based, JC-1 fluorescence, 24 h, 100 nL compound, profiling panel (AID 1170); settings: MM1S mitochondrial potential, higher = more signal; note: test concentration not given here
# [20] = resazurin metabolic signal in A549 cells – cell-based, resazurin fluorescence, 24 h, PK04 Diversity Set, profiling panel (AID 1171); settings: A549 viability, higher = more signal, called active from +8 up or from −8 down; note: test concentration not given here
Structure (SMILES),z-score [1],composite z-score [2],z-score [3],z-score [4],z-score [5],z-score [6],z-score [7],z-score [8],z-score [9],z-score [10],z-score [11],z-score [12],z-score [13],z-score [14],z-score [15],z-score [16],z-score [17],z-score [18],z-score [19],z-score [20]
COc1ccc(-c2cnnc(CCCn3ccnc3-c3ccccc3)n2)cc1,-0.249 (inactive),-0.0576,26.2 (active),9.62 (active),0.886 (inactive),0.982 (inactive),-0.714,1.27 (inactive),-0.372 (inactive),-1.2,-0.98,1.02,-1.28,-1.82,-2.55,-1.5,-0.876 (inactive),-0.87,-0.543,-3.49 (inactive)
CC(C)(C)N1C(=O)[C@H]2[C@H]3[C@H](O)[C@H](O)CC(=NOC[C@@H](O)COCc4ccco4)[C@@H]3CC[C@H]2C1=O,0.0978 (inactive),0.211,0.693 (inactive),-0.335 (inactive),-0.222 (inactive),-0.261 (inactive),-0.151,0.725 (inactive),-1.96 (inactive),-0.279,-0.535,0.935,-0.274,0.268,-1.63,-1.12,-0.243 (inactive),0.431,0.325,-0.0978 (inactive)
CCN1C(=O)[C@H]2[C@@H]3C(=CC[C@H]2C1=O)C(=O)[C@H]1O[C@H]1[C@H]3O,-1.08 (inactive),-0.214,1.17 (inactive),0.497 (inactive),0.244 (inactive),0.282 (inactive),-0.383,0.428 (inactive),-1.86 (inactive),0.121,-0.163,0.634,-0.929,-3.04,-3.9,-2.06,0.772 (inactive),-0.991,-2.82,-1.17 (inactive)
CCN1C(=O)[C@H]2[C@H]3[C@H](O)[C@H](O)CC(=NO[C@@H](C)c4cc(-c5c(C)cc(C)cc5C)no4)[C@@H]3CC[C@H]2C1=O,0.663 (inactive),-0.103,2.34 (inactive),0.496 (inactive),0.504 (inactive),0.588 (inactive),-0.428,0.204 (inactive),0.175 (inactive),0.211,0.165,0.335,-0.401,-0.807,-1.14,-1.38,-3.4 (inactive),0.473,-0.176,0.296 (inactive)
CC(CCN1CCCc2nc(C)c(C)cc21)=NO[C@H](C)c1cn([C@@H]2COC[C@H]2O)nn1,0.686 (inactive),0.184,1.65 (inactive),0.763 (inactive),0.09 (inactive),0.564 (inactive),-0.607,-0.61 (inactive),-0.259 (inactive),0.371,0.105,-0.563,0.243,-0.674,-0.0215,0.219,0.707 (inactive),0.641,-0.825,-0.294 (inactive)
COc1ccc(O[C@H]2C=C[C@@H](c3ccccc3)O[C@@H]2CO)cc1,0.0426 (inactive),-0.0501,2.91 (inactive),1.29 (inactive),-0.0071 (inactive),0.64 (inactive),-0.781,-0.242 (inactive),-0.634 (inactive),-2.07,0.109,0.0705,-0.27,-0.307,-0.0698,0.194,-0.637 (inactive),0.362,-0.42,-0.521 (inactive)
COC(=O)[C@@H]1CC[C@H](C)[C@@H](c2ccc(Br)cc2)N1C[C@H](O)CN=[N+]=[N-],-0.972 (inactive),0.181,1.04 (inactive),0.852 (inactive),0.48 (inactive),0.541 (inactive),0.928,-0.855 (inactive),-1.08 (inactive),-0.0951,0.128,0.878,-0.671,0.572,-0.878,-0.0153,-0.416 (inactive),-0.443,0.75,-0.624 (inactive)
O=C1[C@H]2[C@H]3[C@H](O)[C@H](O)CC(=NOC[C@@H](O)COCc4ccco4)[C@@H]3CC[C@H]2C(=O)N1c1cccc(Oc2ccccc2)c1,-1.26 (inactive),-0.247,2.27 (inactive),0.802 (inactive),1.39 (inactive),0.157 (inactive),-0.664,2.2 (inactive),1.32 (inactive),0.425,-0.382,-0.454,-1.19,-0.163,0.0958,-0.0749,-0.785 (inactive),0.688,-0.105,0.0561 (inactive)
COc1ccc(COC(=O)NN=C2C[C@@H](O)[C@@H](O)[C@@H]3[C@@H]4C(=O)N(C[C@@H]5CCCO5)C(=O)[C@@H]4CC[C@@H]23)cc1,1.08 (inactive),-0.235,3.44 (inactive),0.415 (inactive),1.3 (inactive),0.18 (inactive),-0.0088,-0.682 (inactive),0.995 (inactive),-0.0772,0.795,-0.825,0.245,-0.657,0.51,0.567,0.658 (inactive),-0.252,-1.38,-0.547 (inactive)
